Activity calls are given as the source filed them.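 Rule for the calls, unless noted: active = visually confirmed hit in the image check and inhibition above 20%; inconclusive = visually confirmed hit but inhibition not above 20%; inactive = no visual hit in the image check.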
Tests used:
[1] = inhibitors of TNFa-induced NFkB p65 translocation, primary screen, imaging, HUVEC, MLSMR starter and 10KST1 sets (AID 438;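 active = inhibition above 20% together with a positive visual image hit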;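 note: compound added about 3h40 before a 20 min TNFalpha stimulation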;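 for inhibition: signal is the nuclear over cytoplasmic p65 intensity ratio per well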); details: HUVEC TNFa-induced p65 nuclear translocation; cell count: measured here: nuclei count (cytotoxicity indicator), at 2.08 µM; inhibition: at 2 µM, stronger effect = higher value, 0% TNFa-plus-vehicle, 100% no-TNFa wells
[2] = reduction of polyQ htt aggregates in cells – imaging, exon1htt(103Q)mCFP cells, high-content imaging, primary screen (AID 483;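 active = visual image review flags a hit and inhibition of aggregation exceeds 20%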;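 note: compound exposure lasted 3 days before fixation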;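 for nuclei count: percent of the per-plate median nuclei count of sample wells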); details: exon1htt(103Q)mCFP cell line, aggregate imaging, at 2 µM; inhibition of aggregation: stronger effect = higher value; nuclei count: measured here: cell count, toxicity
[3] = endothelial E-selectin expression blockers – imaging, HUVEC, immunofluorescence, MLSMR starter and 10KST1 sets, primary screen (AID 487); details: HUVEC TNFalpha-induced E-selectin immunofluorescence imaging, at 2 µM; inhibition: stronger effect = higher value; nuclei count: measured here: cell number, toxicity;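 for inhibition: signal is fraction of cell area covered by stained E-selectin grains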;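 for nuclei count: 100% = median nuclei count of all wells on the same plate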
[4] = molecular target: Voltage-gated potassium channel subunit beta-2 (Rattus norvegicus) (UniProt P62483); experiment: inhibitors of rat Kvbeta2 reductase activity – biochemical, NADPH fluorescence, primary screen (AID 622;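 active = fluorescence slope higher than the sample average by over 3 SD, cut at about -0.22 in these data, passing the limit was not always enough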;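 note: slope of raw intensity against log time taken from 70 to 1610 s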); details: recombinant KvBeta, 4-cyanobenzaldehyde reduction, at 10 µM, stronger effect = higher value
Sequence of Voltage-gated potassium channel subunit beta-2 (Rattus norvegicus) (P62483 whole entry, looked up): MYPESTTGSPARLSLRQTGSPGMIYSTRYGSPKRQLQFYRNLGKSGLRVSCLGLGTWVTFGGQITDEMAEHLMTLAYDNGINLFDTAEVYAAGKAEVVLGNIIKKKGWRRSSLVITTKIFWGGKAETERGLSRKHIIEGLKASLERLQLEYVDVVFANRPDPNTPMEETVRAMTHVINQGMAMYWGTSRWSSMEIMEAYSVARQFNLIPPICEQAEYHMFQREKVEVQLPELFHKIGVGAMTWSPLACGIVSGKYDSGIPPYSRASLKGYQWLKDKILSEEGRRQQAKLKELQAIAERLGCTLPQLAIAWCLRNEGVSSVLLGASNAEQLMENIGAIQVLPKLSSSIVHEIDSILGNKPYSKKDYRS

[5] = molecular target: Voltage-gated potassium channel subunit beta-2 (Rattus norvegicus) (UniProt P62483); experiment: enhancers of rat Kvbeta2 NADPH turnover – biochemical, NADPH fluorescence, primary screen (AID 623;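 active = NADPH fluorescence slope more negative than the mean of all samples by about 3 SD, 99.7% confidence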;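 note: fluorescence intensity change per second fitted from 20 to 320 s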); details: Recombinant KvBeta, NADPH fluorescence decrease slope, 10 min; at 10 µM; stronger effect = lower value
[6] = molecular target: Alpha-2C adrenergic receptor (Homo sapiens) (UniProt P18825); experiment: compounds altering alpha2C-coupled GIRK flux – cell-based, HEK293 alpha2C/GIRK1/2, thallium flux, primary screen (AID 624;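 active = fluorescence slope after compound addition differing from the mean of all screened samples at 99.7% confidence, in either direction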;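 note: slope of fluorescence ratio to pre-addition baseline per second over 15 to 24 s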); details: thallium flux BTC fluorescence, at 10 µM, actives lie on both sides
Sequence of Alpha-2C adrenergic receptor (Homo sapiens) (P18825 whole entry, looked up): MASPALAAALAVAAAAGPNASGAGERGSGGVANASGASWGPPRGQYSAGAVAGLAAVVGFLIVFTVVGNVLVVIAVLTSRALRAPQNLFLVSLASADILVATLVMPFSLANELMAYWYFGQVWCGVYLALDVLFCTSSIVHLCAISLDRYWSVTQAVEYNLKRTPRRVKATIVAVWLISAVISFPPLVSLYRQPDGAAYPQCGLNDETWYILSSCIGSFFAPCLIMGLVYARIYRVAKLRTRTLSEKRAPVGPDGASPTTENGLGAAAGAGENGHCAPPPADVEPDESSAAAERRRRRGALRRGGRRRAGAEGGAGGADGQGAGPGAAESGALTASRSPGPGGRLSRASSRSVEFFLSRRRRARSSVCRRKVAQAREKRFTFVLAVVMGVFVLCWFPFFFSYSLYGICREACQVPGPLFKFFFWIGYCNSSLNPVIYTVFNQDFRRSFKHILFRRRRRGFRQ

[7] = blockers of RIG-like receptor reporter activation – cell-based, Sendai virus stimulus, luciferase, 10K MLSCN set, TLR/RLR signaling modifier project, primary screen (AID 602276;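 active = inhibition at or above 50% at 10 µM; inactive = inhibition below 50%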;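 note: firefly luciferase from ISG56 promoter only with Renilla not read in this screen; 0% = Sendai virus plus DMSO and 100% = medium plus DMSO without virus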); details: HEK293 RL24 IRF3 luciferase reporter, at 10 µM, stronger effect = higher value
[8] = TLR3 IRF3 reporter activation blockers – cell-based, poly I:C stimulus, luciferase, 10K MLSCN set, primary screen (AID 602277;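 active = inhibition of the reporter signal at or above 50%; inactive = inhibition below 50%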); details: HEK293-TLR3 RL24 IRF3 luciferase reporter, at 10 µM, stronger effect = higher value

| SMILES | cell count [1] | inhibition [1] | inhibition of aggregation [2] | nuclei count [2] [%] | inhibition [3] | nuclei count [3] [%] | fluorescence slope [4] | NADPH fluorescence slope [5] | slope [6] | inhibition [7] | inhibition [8] |
| --- | --- | --- | --- | --- | --- | --- | --- | --- | --- | --- | --- |
| O=C(CCn1c(=O)oc2ccccc21)NCc1ccco1 | 686 | -5.9% (inactive) | -10% (inactive) | 104 | -32.5% (inactive) | 127 | -0.598 (inactive) | -5.1e-05 (inactive) | 0.00749 (inactive) | -5.54% (inactive) | 6.8% (inactive) |
| COc1ccccc1NC(=O)c1cc2n(n1)C(C(F)(F)F)CC(c1ccc3c(c1)OCO3)N2 (stereo not drawn) | 479 | 2.4% (inactive) | 5.1% (inactive) | 109 | -14.9% (inactive) | 110 | -0.629 (inactive) | 6.1e-06 (inactive) | 0.00604 (inactive) | -5.6% (inactive) | -16.2% (inactive) |
| O=C(NCCCN1CCOCC1)c1cc(-c2ccc(O)cc2)on1 | 614 | -1.6% (inactive) | -5.2% (inactive) | 92.4 | -46.9% (inactive) | 114 | -0.565 (inactive) | -3.8e-05 (inactive) | 0.00654 (inactive) | 2.55% (inactive) | -5.13% (inactive) |
| CC(C)COC(=O)C1C2C=CC3(CN(C(C)c4ccc(Br)cc4)C(=O)C13)O2 (stereo not drawn) | 477 | -10.8% (inactive) | 28.1% (inactive) | 78.4 | -32.2% (inactive) | 86.6 | -0.532 (inactive) | -3.6e-05 (inactive) | 0.00795 (inactive) | 11.4% (inactive) | 28.5% (inactive) |
| O=C(CSc1nnc2ccccn12)c1ccccc1 | 535 | 7.7% (inactive) | 2.2% (inactive) | 105 | 23.4% (inactive) | 70.9 | -0.46 (inactive) | 4e-05 (inactive) | 0.00782 (inactive) | -34.1% (inactive) | -86.4% (inactive) |
| O=C(Nc1cccnc1)c1noc2c1CCCCC2 | 253 | -3.9% (inactive) | 14.8% (inactive) | 98.5 | -1.4% (inactive) | 113 | -0.325 (inactive) | -1.6e-05 (inactive) | 0.00304 (inactive) | 33.4% (inactive) | -4.09% (inactive) |
| O=C(Nc1nnc(COc2ccc(F)cc2)s1)c1cccs1 | 585 | 7.2% (inactive) | 3.9% (inactive) | 126 | -42.4% (inactive) | 104 | -0.52 (inactive) | -2.5e-05 (inactive) | 0.0053 (inactive) | 12.6% (inactive) | 6.8% (inactive) |
| CCCNc1nc(N2CCOCC2)nc(N2CCOCC2)n1 | 193 | -17.4% (inactive) | 23.8% (inactive) | 92.2 | 3.6% (inactive) | 91.7 | -0.498 (inactive) | -2.3e-05 (inactive) | 0.00617 (inactive) | -9.95% (inactive) | 18.9% (inactive) |
| Cn1c(C(=O)NCC2CCCO2)cc2c(=O)n(C)c3ccccc3c21 (stereo not drawn) | 658 | -5.5% (inactive) | -1.8% (inactive) | 115 | -71.5% (inactive) | 107 | -0.583 (inactive) | -3.1e-05 (inactive) | 0.00806 (inactive) | 7.53% (inactive) | 19% (inactive) |
| Cc1nc2ccc(N3C(=O)CCC3=O)cc2[nH]1 | 282 | -8% (inactive) | 9.2% (inactive) | 92.3 | -42.2% (inactive) | 113 | -0.553 (inactive) | 5.4e-06 (inactive) | 0.00593 (inactive) | 6.8% (inactive) | 15.6% (inactive) |
| CC1CCCCC1NC(=O)c1ccc(N2CCCC2=O)cc1 (stereo not drawn) | 536 | -21.7% (inactive) | -20.5% (inactive) | 142 | -20.8% (inactive) | 103 | -0.51 (inactive) | 3.4e-05 (inactive) | 0.00599 (inactive) | 5.47% (inactive) | -5.67% (inactive) |
| CCCc1ccc(Oc2cn[nH]c2-c2ccc(O)c(C)c2O)cc1 | 679 | 5.8% (inactive) | 11% (inactive) | 98 | 16% (inactive) | 104 | -0.602 (inactive) | -1.2e-05 (inactive) | 0.00642 (inactive) | -1.06% (inactive) | -27.9% (inactive) |
| O=C(Nc1ccc(N2CCOCC2)cc1)c1cc2ccccc2o1 | 775 | -1.9% (inactive) | 7.2% (inactive) | 106 | -29.4% (inactive) | 97.9 | -0.479 (inactive) | 1.9e-05 (inactive) | 0.003 (inactive) | -72.9% (inactive) | -187% (inactive) |

From PubChem BioAssay
